PubChem BioAssay (EPA / NIEHS)
Results filed as inconclusive are left out. The source made the active and inactive calls. How the source made its calls, unless noted: active means hit-call score of the fitted dose curve at least 0.9, where 1 is the maximum; inactive means score below 0.9.

Tests used:
[1] = CCTE_Harrill_HTTr_Apoptosis_MCF7: CCTE's 6-hour Apoptosis Assessment for the High-Throughput Transcriptomics (HTTr) Platform, in MCF-7 cells cultured in DMEM + 10% fetal bovine serum, Harrill Lab (AID 2284011)
Outline: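 MCF-7 (DMEM + 10% FBS), 384-well; 8-pt dilution series, 6 h chemical exposure; caspase-3/7 activation via CellEvent Caspase 3/7 Green, HCI; bidirectional fit vs DMSO.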

[2] = CCTE_Shafer_MEA_acute_burst_duration_mean: CCTE's Neural Acute Assay for Mean Burst Duration, Shafer Lab (AID 2284014);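 further: hits are decreases in mean burst duration relative to DMSO controls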
Outline: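 Rat cortical cultures, DIV 13/15; 40 min baseline, then 40 min with compound (0.03-40 uM), 37 C. Spikes: 300-5000 Hz band-pass, 8x rms threshold. Read-out: % change in mean single-electrode burst duration, DMSO-referenced, loss direction.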

[3] = CCTE_Shafer_MEA_acute_per_burst_spike_number_mean: CCTE's Neural Acute Assay for Average Number of Spikes Per Burst, Shafer Lab (AID 2284015);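 further: hits are decreases in mean spikes per burst versus baseline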
Outline: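 Percent change in mean spikes per single-electrode burst is compared between a 40 min baseline and a 40 min recording with compound (0.03-40 uM). Cultures were rat cortical neurons on MEA plates at DIV 13 or 15, recorded at 37 C, with DMSO as the negative control.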

[4] = CCTE_Shafer_MEA_acute_interburst_interval_mean: CCTE's Neural Acute Assay for Mean Interburst Interval, Shafer Lab (AID 2284016);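 further: percent change of mean interburst interval versus each well's own pre-dose baseline; curves fitted for decrease in interburst interval relative to DMSO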
Outline: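 Percent change in mean single-electrode interburst interval was calculated per well from 40 min recordings before and after compound (0.03-40 uM). Recordings were made at 37 C on rat cortical cultures at DIV 13 or 15, with spikes detected at 8x rms threshold.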

[5] = CCTE_Shafer_MEA_acute_burst_percentage_mean: CCTE's Neural Acute Assay for Percentage of Spikes in a Burst, Shafer Lab (AID 2284017)
Outline: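 Well-level mean burst percentage from a 40-min recording after compound (0.03-40 uM) expressed as percent change from a 40-min baseline at 37C. Cultures: primary rat cortical neurons on MEA, dosed on DIV 13 or 15; fitted downward relative to DMSO.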

[6] = CCTE_Shafer_MEA_acute_burst_percentage_std: CCTE's Neural Acute Assay for Standard Deviation of Burst Percentage, Shafer Lab (AID 2284018);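 further: fitted in the negative direction so actives lower burst percentage SD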
Outline: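 Rat primary cortical neurons on 48-well MEAs, DIV 13 or 15, 37 C. 40-min baseline then 40-min recording with compound (0.03-40 uM); well-level SD of per-electrode burst spike percentage, expressed as percent change from baseline.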

[7] = CCTE_Shafer_MEA_acute_per_network_burst_spike_number_mean: CCTE's Neural Acute Assay for Average Number of Spikes in a Network Burst, Shafer Lab (AID 2284019)
Outline: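 Rat cortical cultures, DIV 13/15; spike threshold 8x rms noise, 300-5000 Hz band-pass, 12.5 kHz sampling; wells need >/= 10 active electrodes. Compound 0.03-40 uM, 40 min, 37 C; % change vs own baseline, DMSO negative control.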

[8] = CCTE_Shafer_MEA_acute_per_network_burst_spike_number_std: CCTE's Neural Acute Assay for Standard Deviation of Number of Spikes in a Network Burst, Shafer Lab (AID 2284020);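 further: fitted for decrease in spike-number SD versus DMSO so actives lower it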
Outline: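 Rat cortical cultures, DIV 13/15, 37 C; 20-min stabilisation, 40-min baseline, compound 0.03-40 uM, 40-min re-record. Spikes detected at 8x rms noise (300-5000 Hz band-pass). Readout: % change from baseline in per-burst spike-number SD.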

[9] = CCTE_Shafer_MEA_acute_per_network_burst_electrodes_number_mean: CCTE's Neural Acute Assay for Mean Number of Electrodes in a Network Burst, Shafer Lab (AID 2284021);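 further: curves fitted for decreases only so hits reduce electrodes per burst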
Outline: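 Primary rat cortical networks, mwMEA, 37 C. 20 min stabilization, 40 min baseline, compound 0.03-40 uM, 40 min re-record. Wells need >=10 active electrodes; percent change per well, negative fitting direction.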

[10] = CCTE_Shafer_MEA_acute_network_burst_percentage: CCTE's Neural Acute Assay for Percentage of Network Bursts, Shafer Lab (AID 2284022);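 further: curves fitted for loss so actives lower network burst percentage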
Outline: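 Readout is the fraction of spikes falling in network bursts, expressed as per-well percent change from a 40-min pre-exposure baseline. Primary rat cortical neurons on MEA were exposed to 0.03-40 uM compound on DIV 13 or 15 and recorded for 40 min at 37 C.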

[11] = CCTE_Shafer_MEA_acute_cross_correlation_area: CCTE's Neural Acute Assay for Area of Cross Correlation, Shafer Lab (AID 2284024);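 further: area under pooled inter-electrode spike cross-correlation near zero lag as percent change from own baseline; curves fitted for loss of cross-correlation area so actives lower synchrony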
Outline: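 Plates equilibrated 20 min at 37 C, then 40 min baseline was recorded, compound was added (0.03-40 uM), and a further 40 min was recorded. Wells needed ≥10 active electrodes (≥5 spikes/min) on exposure day.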

[12] = CCTE_Shafer_MEA_acute_cross_correlation_HWHM: CCTE's Neural Acute Assay for Cross Correlation at Half Width at Half Maximum, Shafer Lab (AID 2284026);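 further: percent change per well from pre-dose baseline in spike cross-correlogram half width; hits are a decrease in cross-correlogram half width relative to DMSO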;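 on outcome: spontaneous network firing of rat primary cortical neurons on multiwell microelectrode arrays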
Outline: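 Rat cortical neuron cultures on microelectrode arrays were equilibrated 20 min at 37 C, recorded 40 min at baseline, then 40 min after compound addition (0.03-40 uM, ≥3 wells). Spikes were detected at 8x rms noise after 300-5000 Hz band-pass filtering.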

[13] = CCTE_Shafer_MEA_acute_synchrony_index: CCTE's Neural Acute Assay for Synchrony, Shafer Lab (AID 2284027);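 further: network synchrony index of spontaneous spiking in primary rat cortical neurons on MEAs; fitted for loss of signal so actives lower synchrony relative to DMSO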
Outline: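 The synchrony index is taken as percent change per well between a 40 min baseline and a 40 min recording with compound (0.03–40 uM), at 37C. Rat cortical cultures on multiwell MEAs at DIV 13 or 15, spike threshold 8× rms noise.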

[14] = CCTE_Harrill_HTTr_CellCount_MCF7: CCTE's Cell Proliferation Assessment for the High-Throughput Transcriptomics (HTTr) Platform, Harrill Lab (AID 2284012; active means hit-call score of the fitted dose curve at least 0.9, where 1 is the maximum;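 further: cells exposed to compound for six hours; intended direction is loss of nuclei count meaning fewer cells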)
Outline: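 Cell count from high-content imaging of Hoechst-labeled nuclei serves as viability/growth readout. Chemicals were applied to MCF-7 cells in eight concentrations for six hours, with fitting in both directions relative to DMSO.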

[15] = biological target: Estrogen receptor (Homo sapiens) (UniProt P03372); experiment: CCTE_Deisenroth_AIME_384WELL_LUC_Active: CCTE's 384-well Estrogen Receptor Transactivation Assay with AIME metabolic competence (ERTA luciferase; metabolism positive), Deisenroth Lab (AID 2284030; active means hit-call score of the fitted dose curve at least 0.9, where 1 is the maximum)
Chain of Estrogen receptor (Homo sapiens) (P03372 whole entry, looked up): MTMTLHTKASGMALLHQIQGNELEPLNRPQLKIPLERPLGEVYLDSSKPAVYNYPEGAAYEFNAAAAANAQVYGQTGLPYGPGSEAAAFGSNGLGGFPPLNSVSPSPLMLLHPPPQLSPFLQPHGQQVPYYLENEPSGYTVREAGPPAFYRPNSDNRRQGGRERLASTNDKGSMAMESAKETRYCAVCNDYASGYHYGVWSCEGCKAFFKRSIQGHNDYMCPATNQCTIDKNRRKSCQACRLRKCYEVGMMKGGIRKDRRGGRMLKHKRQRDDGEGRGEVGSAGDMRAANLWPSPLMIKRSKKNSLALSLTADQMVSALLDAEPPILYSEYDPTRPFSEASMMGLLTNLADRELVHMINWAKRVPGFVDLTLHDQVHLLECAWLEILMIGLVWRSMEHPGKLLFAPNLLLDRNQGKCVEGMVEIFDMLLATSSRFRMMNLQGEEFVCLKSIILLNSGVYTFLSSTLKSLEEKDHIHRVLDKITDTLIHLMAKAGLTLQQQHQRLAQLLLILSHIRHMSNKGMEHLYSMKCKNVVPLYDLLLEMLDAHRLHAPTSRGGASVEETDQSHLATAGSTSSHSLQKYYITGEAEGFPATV
Outline: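 AIME metabolism-positive mode: chemicals 0.002 - 200 uM, 2 h with alginate-bound PB/BNF-induced rat S9 → medium to VM7Luc4E2 ERTA, 24 h → luciferase. Positive fit vs 17beta-estradiol; n=4 typical.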

[16] = biological target: Estrogen receptor (Homo sapiens) (UniProt P03372); experiment: CCTE_Deisenroth_AIME_96WELL_LUC_Active: CCTE's 96-well Estrogen Receptor Transactivation Assay with AIME metabolic competence (ERTA luciferase; metabolism positive), Deisenroth Lab (AID 2284023; active means hit-call score of the fitted dose curve at least 0.9, where 1 is the maximum)
Outline: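 Metabolism-positive mode: induced rat hepatic S9 in alginate microspheres conditions test solutions (0.002 - 200 uM, 10 points) for 2 hours. VM7Luc4E2 ER luciferase reporter cells then exposed 24 h; positive-direction fit against 17beta-estradiol, n=4 typical.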

[17] = biological target: Estrogen receptor (Homo sapiens) (UniProt P03372); experiment: CCTE_Deisenroth_AIME_96WELL_LUC_Inactive: CCTE's 96-well Estrogen Receptor Transactivation Assay without AIME metabolic competence (ERTA luciferase; metabolism negative), Deisenroth Lab (AID 2284025; active means hit-call score of the fitted dose curve at least 0.9, where 1 is the maximum)
Outline: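 Metabolism-negative arm: chemicals (0.002–200 uM, 10 points) incubated 2 h with alginate-water microspheres, then medium moved onto VM7Luc4E2 cells for 24 h luciferase read-out. Positive direction vs 17beta-estradiol; n≥4 experiments.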

[18] = CCTE_Deisenroth_AIME_96WELL_CTox_Active: Cytotoxicity Assessment (CTOX) in CCTE's 96-well Estrogen Receptor Transactivation Assay with AIME metabolic competence (metabolism positive), Deisenroth Lab (AID 2284028; active means hit-call score of the fitted dose curve at least 0.9, where 1 is the maximum)
Outline: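 Cytotoxicity in VM7Luc4E2 breast cells after 24 h exposure to medium from a 2 h metabolic pre-incubation with induced rat hepatic S9 in alginate microspheres; fluorescent live-cell protease readout, 10-point series 0.002–200 uM, n=4.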

CCOC(=O)c1ccccc1C(=C1C=C(Br)C(=O)C(Br)=C1)c1cc(Br)c(O)c(Br)c1
outcome [1]: inactive
outcome [2]: inactive
outcome [3]: inactive
outcome [4]: inactive
outcome [5]: inactive
outcome [6]: inactive
outcome [7]: inactive
outcome [8]: inactive
outcome [9]: inactive
outcome [10]: inactive
outcome [11]: inactive
AC50 [12]: 11.8 µM (active)
outcome [13]: inactive

NC(=O)c1ccccc1O
outcome [1]: inactive
outcome [14]: inactive

O=C(Nc1ccccc1)c1ccccc1O
outcome [1]: inactive
outcome [14]: inactive

CC(=O)OC(C)C
outcome [1]: inactive
outcome [15]: inactive

Cc1cc(C)c(C)cc1C
outcome [1]: inactive
outcome [14]: inactive

CC(=O)NS(=O)(=O)c1ccc(N)cc1
outcome [1]: inactive
outcome [14]: inactive

CCCCC(CC)COC(=O)c1ccccc1O (stereo not given)
outcome [1]: inactive
outcome [14]: inactive
outcome [2]: inactive
outcome [3]: inactive
AC50 [4]: 7.5 µM (active)
outcome [5]: inactive
outcome [6]: inactive
outcome [7]: inactive
outcome [8]: inactive
outcome [9]: inactive
outcome [10]: inactive
outcome [11]: inactive
outcome [12]: inactive
outcome [13]: inactive

Cc1ccc(C(C)(C)C)cc1
outcome [1]: inactive
outcome [14]: inactive

CCCCCCCCCCCCCCCC[n+]1ccccc1
AC50 [1]: 61.4 µM (active)
outcome [14]: inactive

CCCCC(CC)COC(=O)c1ccccc1 (stereo not given)
outcome [1]: inactive
outcome [14]: inactive

CC(=O)[C@H]1[C@H](C#N)C[C@H]2[C@@H]3CC=C4C[C@@H](O)CC[C@]4(C)[C@H]3CC[C@@]21C
outcome [1]: inactive
outcome [14]: inactive

CC(=O)OCC(=O)[C@@]12N=C(C)O[C@@H]1C[C@H]1[C@@H]3CCC4=CC(=O)C=C[C@]4(C)[C@H]3[C@@H](O)C[C@@]12C
outcome [1]: inactive
outcome [14]: inactive

C=C1C2CCC(C2)C1(C)C (stereo not given)
outcome [1]: inactive
outcome [14]: inactive
outcome [15]: inactive

CC[C@H]1OC(=O)[C@H](C)[C@@H](O[C@H]2C[C@@](C)(OC)[C@@H](O)[C@H](C)O2)[C@H](C)[C@@H](O[C@@H]2O[C@H](C)C[C@H](N(C)C)[C@H]2O)[C@](C)(O)C[C@@H](C)C(=NOCOCCOC)[C@H](C)[C@@H](O)[C@]1(C)O
outcome [1]: inactive
outcome [14]: inactive

COC(=O)C1=C(C)NC(C)=C(C(=O)OCC(C)C)C1c1ccccc1[N+](=O)[O-] (stereo not given)
outcome [1]: inactive
outcome [14]: inactive

CC1(C)O[C@@H]2C[C@H]3[C@@H]4C[C@H](F)C5=CC(=O)CC[C@]5(C)[C@H]4[C@@H](O)C[C@]3(C)[C@]2(C(=O)CO)O1
outcome [1]: inactive
outcome [14]: inactive

NC(=O)N=NC(N)=O
outcome [1]: inactive
outcome [14]: inactive

COc1ccc(-c2coc3cc(O)ccc3c2=O)cc1
outcome [1]: inactive
outcome [14]: inactive
AC50 [16]: 6.69 µM (active)
AC50 [17]: 5.41 µM (active)
outcome [18]: inactive

O=c1[nH]c(=O)c2[nH]c(=O)[nH]c2[nH]1
outcome [1]: inactive
outcome [14]: inactive
